# Results: PubChem BioAssay AID489012 (National Center for Advancing Translational Sciences (NCATS), 2010)
# Records with an inconclusive call do not appear. A call without a number means that no potency is given here. Activity calls are given as the source filed them. Calls follow the shape of the dose curve; as a rule, active = well fitted activation curve with a large enough effect; inconclusive = small, poorly fitted or top-dose-only effect; inactive = no such curve, though single readings can be large or run the other way.
# Target: Relaxin receptor 1 (Homo sapiens) (UniProt Q9HBX9)
# Sequence (Q9HBX9 whole entry, looked up): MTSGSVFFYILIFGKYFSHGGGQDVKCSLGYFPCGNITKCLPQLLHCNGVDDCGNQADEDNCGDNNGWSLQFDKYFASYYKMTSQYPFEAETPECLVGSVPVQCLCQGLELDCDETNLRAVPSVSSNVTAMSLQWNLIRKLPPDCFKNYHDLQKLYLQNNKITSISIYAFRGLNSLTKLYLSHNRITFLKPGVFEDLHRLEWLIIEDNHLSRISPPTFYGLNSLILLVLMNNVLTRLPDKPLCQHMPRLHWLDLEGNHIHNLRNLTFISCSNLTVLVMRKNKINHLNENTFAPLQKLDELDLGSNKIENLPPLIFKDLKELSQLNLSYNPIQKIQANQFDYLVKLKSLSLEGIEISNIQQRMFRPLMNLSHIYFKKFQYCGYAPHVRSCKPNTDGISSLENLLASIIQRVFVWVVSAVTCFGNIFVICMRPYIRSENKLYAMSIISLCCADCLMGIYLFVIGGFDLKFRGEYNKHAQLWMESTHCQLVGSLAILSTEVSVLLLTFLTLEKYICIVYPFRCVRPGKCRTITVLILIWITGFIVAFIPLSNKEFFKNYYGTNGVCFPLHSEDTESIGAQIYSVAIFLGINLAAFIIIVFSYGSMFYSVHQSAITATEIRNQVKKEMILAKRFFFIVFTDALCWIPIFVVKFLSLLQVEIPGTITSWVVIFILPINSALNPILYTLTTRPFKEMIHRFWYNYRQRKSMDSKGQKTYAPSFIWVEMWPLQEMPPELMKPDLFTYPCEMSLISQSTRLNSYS
# Experiment: qHTS Assay for Agonists of the Relaxin Receptor RXFP1: RXFP1 Hit Validation; also: nearly all actives have a fitted effect of over 65% in size;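 as to activation: cAMP rise lowers the TR-FRET signal in lysed cells with PDE4 inhibitor present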
# Conditions: HEK293T-RXFP1 cAMP TR-FRET, 30 min; series mostly up to 115 µM
# Potency is read from the fitted curve at half-maximal effect.
row,SMILES,Potency
1,O=C(Nc1ccccc1C(=O)N1CCOCC1)c1ccco1,inactive
2,CC(=O)CCCCn1c(=O)c2c(ncn2C)n(C)c1=O,inactive
3,O=C(NC1CCCCCC1)c1cc2c(=O)n3ccccc3nc2s1,34.6 µM (active)
4,COc1ccc(OC)c(CNC(=O)C2CCN(C(=O)N(C)C)CC2)c1,inactive
5,CC(C)n1c(CN2CCN(C(=O)c3ccco3)CC2)nc2c1c(=O)n(C)c(=O)n2C,inactive
6,Nc1ncnc2c1ncn2C1OC(CO)C(O)C1O (stereo not given),1.74 µM (active)
7,COC(=O)Cn1cnc2c(C#N)c3n(c2c1=O)CCCCC3,13.8 µM (active)
8,CCCc1nc(SCC(=O)NCC2CCCO2)c2c(=O)n(C)c(=O)n(C)c2n1 (stereo not given),inactive
9,COC(=O)CCNC(=O)Cn1cnc2sc3c(c2c1=O)CCCC3,inactive
10,CCc1nn(CC(=O)NCCCN2CCOCC2)c(=O)c2cc3sccc3n12,inactive
11,CCN(CC)CCCN1C=C2C(=O)C(C)(OC(=O)C3CCCC3)C(=O)C=C2C=C1c1ccsc1 (stereo not given),inactive
12,Cc1cc2c(SCC(=O)NCC3CCCO3)ncnc2s1 (stereo not given),inactive
13,Cc1cccn2c(=O)c(/C=C3\SC(=S)NC3=O)c(NCCCN3CCOCC3)nc12,7.74 µM (active)
14,Cn1c2c(c(=O)n3ncnc13)CCCC2,inactive
15,C=CCSc1nc2c(c(=O)[nH]1)C(C(C)C)C(C#N)=C(N)O2 (stereo not given),27.5 µM (active)
16,C=CCNc1ncnc2c1ncn2C1OC(CO)C(O)C1O (stereo not given),inactive
17,CC(=O)Nc1c2c3c(cccc3n(C)c1=O)C(=O)c1ccccc1-2,inactive
18,N#C/C(=C\c1c(N2CCC(C(N)=O)CC2)nc2ccccn2c1=O)C(=O)NC1CCCCC1,inactive

row,SMILES,Potency
1,CN(C)CCCn1c(SCC(=O)Nc2nc(-c3cccc(Br)c3)cs2)nc2ccccc2c1=O,inactive
2,Cc1cccc(C(=O)Nc2ccccc2C(=O)NCc2ccco2)c1,inactive
3,COc1ccc(CN2C(=O)c3cccnc3C2=O)cc1S(=O)(=O)NC1CCCCC1,38.9 µM (active)
4,O=[N+]([O-])c1cc2c(c(CSc3nnc4ccccn34)c1)OCOC2,30.9 µM (active)
5,Cc1cccc(-c2nnc(SCC(=O)NC3CC3)n2C)c1,inactive
6,CCc1cc2c(=O)nc3n(c2s1)Cc1ccccc1/C3=C(/O)c1cccc([N+](=O)[O-])c1,5.3 µM (active)
7,CC(C)c1ccccc1NC(=O)c1ccccc1NC(=O)C1CCCCC1,inactive
8,O=C(Nc1ccccc1C(=O)O)c1ccc(NC(=O)C2CC2)cc1,inactive
9,CCN(CC)C(=O)c1cc(Cl)ccc1NC(=O)c1ccco1,inactive
10,C=CCOc1c(Cl)cc(CNc2ccc(N(C)C)cc2)cc1OC,inactive
11,CCOP1(=O)OCC2OC(n3cnc4c(N)ncnc43)C(O)C2O1 (stereo not given),6.91 µM (active)
12,CCOc1ccccc1NC(=O)CSc1ccc2nnc(-c3cccnc3)n2n1,inactive
13,COCCNC(=O)NC(=O)COC(=O)C12CC3CC(CC(NC(C)=O)(C3)C1)C2,inactive
14,COc1cc(-c2nnc(SCC(=O)N(C)C3CCS(=O)(=O)C3)o2)cc(OC)c1OC (stereo not given),inactive
15,Nc1ncnc2c1ncn2[C@@H]1O[C@H](COS(=O)(=O)O)[C@@H](O)[C@H]1O,6.9 µM (active)
16,O=C(NCc1nnc2c(C(F)(F)F)cc(Cl)cn12)c1cccnc1,inactive
17,COc1ccc(Cl)cc1-c1n[nH]c(=S)o1,6.15 µM (active)
